For the assay, the system named is primary human hepatic stellate cells (donor 1). Briefly: scaled lipid accumulation score (0 = DMSO-like, 1 = nortriptyline-like); higher = stronger HSC inactivation (lipid re-accumulation), active = hit call of the paper. To be noted: 48 h. The procedure:
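Primary lipid accumulation screen in primary human hepatic stellate cell myofibroblasts (donor 1, passage 8) in 384-well plates. 100 nL of library compound was pin-transferred into 30 µL medium in duplicate, and cells were treated for 48 h. The 'Scaled' score combines distance from plate baseline, toxicity and reproducibility penalties, and is normalised to nortriptyline (positive) and DMSO (negative) controls on each plate. A hit is defined as scaled >0.85 or among the top 3 wells per plate.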

The mark [1] stands for this setting: library stock concentration: 1 mM.
[2] abbreviates: library stock concentration: 10 mM.
Where [3] appears, read: library stock concentration: 3.33 mM.

SMILES strings stand for the structures. Several values for one entry are separate records, joined by “and”; a condition that tells them apart may be missing. Equal entries are not always repeated. Structures can show the parent of a compound that is named as a salt. Hit rate of the full screen: of about 5,800 compounds, about 620 (11%) showed activity. This is one part of a sample in which actives are shown more often than they occur. Values without a mark were called inactive.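 Rule for the calls: active = score above a cut-off or among the top three wells of a plate; in these data no inactive exceeds 0.85.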

In the case of `C/C=C/C/C=C/CCC(=O)[C@H]1O[C@H]1C(N)=O` [Cerulenin], the “scaled lipid accumulation score” value by setting is: under setting [1], no more than 0; (library stock concentration: 22.4 mM) 0.518.
Take `CCCCCC(O)C=CC1C=CC(=O)C1CCCCCCC(=O)O` (stereo not drawn) [8-iso Prostaglandin A1]: the “scaled lipid accumulation score” value under setting [1] is no more than 0.
Same read-out and setting: next, `CCCCCC(O)C=CC1C=CC(=O)C1CCCCCCC(=O)O` (stereo not drawn) [15-epi Prostaglandin A1]: no more than 0.
On to `N[C@@H](Cc1c[nH]cn1)C(=O)O` [L-Histidine hydrochloride], for which the “scaled lipid accumulation score” value under setting [2] is no more than -0.07.
Consider `COC1=CC(=O)C=C(OC)C1=O` [2,6-dimethoxyquinone], for which, under setting [2], the “scaled lipid accumulation score” value is 0.299.
With `CC(C)NCC(O)c1ccc(O)c(O)c1` (single isomer, unassigned; (-)) [(-)-Isoproterenol hydrochloride], the “scaled lipid accumulation score” value is no more than 0. Besides, the “scaled lipid accumulation score” value under setting [2] was no more than -0.055.
As to `CC[C@H]1C(=O)OC[C@@H]1Cc1cncn1C` [Isopilocarpine nitrate], under setting [2], the “scaled lipid accumulation score” value was no more than 0.
Same read-out and setting: as for `COc1cccc(OC)c1OCCNCC1CSc2ccccc2O1` (stereo not drawn) [Benoxathian hydrochloride], the figure is 0.629.
On the same count and under the same terms, next, `CC1(C)CC(Nc2nccc(-c3cnn(-c4ccccc4)c3)n2)CC(C)(C)N1`: 0.799 (active); `CCCn1ncc(-c2ccnc(NC3CC(C)(C)NC(C)(C)C3)n2)c1C`: 0.86 (active).
With `C[C@@H]1O[C@@H](O[C@H]2[C@H](Oc3cc(O)c(C(=O)CCc4ccc(O)cc4)c(O)c3)O[C@H](CO)[C@@H](O)[C@@H]2O)[C@H](O)[C@H](O)[C@H]1O` [Naringin Dihydrochalcone], the “scaled lipid accumulation score” value is, setting by setting: under setting [3], no more than 0; under setting [2], 0.078.
In the case of `O=C(O)CCC/C=C\C[C@@H]1CO[C@H](C(F)(F)F)O[C@@H]1c1ccccc1O`, the “scaled lipid accumulation score” value under setting [2] was no more than 0.
For `CCCCCCCC/C=C\CCCCCCCC(=O)OC[C@H](CO)OC(=O)CCCCCCC/C=C\CCCCCCCC` [1,2-Dioleoyl-sn-glycerol], under setting [1], the “scaled lipid accumulation score” value was no more than 0.
On to `CCN(CC)CCCC(C)Nc1c2ccc(Cl)cc2nc2ccc(OC)cc12` (stereo not drawn) [Quinacrine hydrochloride], for which the “scaled lipid accumulation score” value under setting [2] is 0.586.
For `CCN(CC)CCCC(C)Nc1c2ccc(Cl)cc2nc2ccc(OC)cc12` (stereo not drawn) [Quinacrine 2HCl dihydrate], the “scaled lipid accumulation score” value (library stock concentration: 5 mM) is 0.876 (active).
In the case of `CCN(CC)CCCC(C)Nc1c2ccc(Cl)cc2nc2ccc(OC)cc12` (stereo not drawn) [Quinacrine dihydrochloride], the “scaled lipid accumulation score” value under setting [2] is 0.536.
In the case of `CCN(CC)CCCC(C)Nc1c2ccc(Cl)cc2nc2ccc(OC)cc12` (stereo not drawn) [Quinacrine 2HCl], the “scaled lipid accumulation score” value runs as follows: under setting [3], 0.307; under setting [2], 0.325.
With `CCN(CC)CCCC(C)Nc1nc(C)cc(Nc2ccc3nc(C)cc(N)c3c2)n1` (stereo not drawn), the “scaled lipid accumulation score” value under setting [3] was no more than -0.009; the “scaled lipid accumulation score” value under setting [2] was 0.217 and 0.086.
As for `CCN(CC)CCCC(C)Nc1c2ccc(Cl)cc2nc2ccc(OC)cc12` (stereo not drawn) [Quinacrine dihydrochloride dihydrate], the “scaled lipid accumulation score” value is 0.288.
Regarding `c1ccc(-c2[nH]ncc2-c2ccnc3ccccc23)nc1`, the “scaled lipid accumulation score” value was no more than 0 under setting [1] and no more than -0.001 under setting [2].
`CC1=C(/C=C/C(C)=C/C=C/C(C)=C/CO)C(C)(C)CCC1` [Retinol]: the “scaled lipid accumulation score” value is no more than 0 (library stock concentration: 7 mM) and no more than 0 under setting [2].
With `NC(=O)c1cc[n+](CC2=C(C(=O)[O-])N3C(=O)[C@@H](NC(=O)Cc4cccs4)[C@H]3SC2)cc1` [Cefalonium], the “scaled lipid accumulation score” value was no more than 0.
For the molecule `O=NN(CCCl)C(=O)NC1CCCCC1` [Lomustine], the “scaled lipid accumulation score” value is 0.044 under setting [3], 0.014 (library stock concentration: 8.6 mM) and no more than 0 under setting [2].
In the case of `CN1C2CCC1CC(OC(=O)C(O)c1ccccc1)C2` (stereo not drawn) [Homatropine bromide], the “scaled lipid accumulation score” value under setting [2] was no more than 0.
As for `CN1[C@@H]2CC[C@H]1C[C@@H](OC(=O)C(O)c1ccccc1)C2` (mixture of isomers) [Homatropine hydrobromide (R,S)], the “scaled lipid accumulation score” value is 0.043.
For `CN1[C@@H]2CC[C@H]1C[C@@H](OC(c1ccccc1)c1ccccc1)C2` [Benztropine mesylate], the “scaled lipid accumulation score” value under setting [3] is 0.003.
Regarding `CN1[C@@H]2CC[C@H]1C[C@@H](OC(=O)C(O)c1ccccc1)C2` (mixture of isomers) [DL-Homatropine hydrobromide], the “scaled lipid accumulation score” value under setting [2] is 0.242.
Consider `CN1[C@@H]2CC[C@H]1C[C@@H](OC(c1ccccc1)c1ccccc1)C2` [Benztropine], for which the “scaled lipid accumulation score” value is, setting by setting: (library stock concentration: 4.9 mM) 0.193; under setting [2], 0.38.
Consider `CN1C2CCC1CC(OC(=O)C(O)c1ccccc1)C2` (stereo not drawn) [Homatropine Bromide], for which the “scaled lipid accumulation score” value was no more than 0 under setting [3] and no more than -0.001 under setting [2].
On to `CN1C2CCC1CC(OC(c1ccccc1)c1ccccc1)C2.CS(=O)(=O)O` (stereo not drawn) [Benztropine mesylate], for which the “scaled lipid accumulation score” value under setting [2] was 1.05 (active).
Same read-out and setting: next, `C1[C@@H](N(C)[C@@H]2C1)C[C@@H](OC(c3ccccc3)c4ccccc4)C2.CS(O)(=O)=O` (stereo partly drawn) [Benztropine mesylate]: 0.873 (active).
Take `CN1CCC(OC(c2ccccc2)c2ccccc2)CC1` [Diphenylpyraline hydrochloride]: the “scaled lipid accumulation score” value is 0.332. Further, the “scaled lipid accumulation score” value (library stock concentration: 6.3 mM) is 0.256. Also, the “scaled lipid accumulation score” value under setting [2] is 0.235.
As to `CN1[C@@H]2CC[C@H]1C[C@@H](OC(c1ccccc1)c1ccccc1)C2` [Cogentin Mesylate], the “scaled lipid accumulation score” value under setting [2] is 0.598.
As to `CCOC(=O)Nc1cc(-c2ccc(C)c(NS(C)(=O)=O)c2)nn2c(C)nnc12` [Bromosporine], the “scaled lipid accumulation score” value by setting is: under setting [3], 0.166; under setting [2], 0.621.
As for `CCCCCCCCCCCCCCCCOC[C@H](CO)OC(C)=O` [Hexadecyl Acetyl Glycerol], the “scaled lipid accumulation score” value under setting [1] is no more than 0.
As for `CNC(=O)c1c(F)cccc1Nc1nc(Nc2cc3c(cc2OC)CCN3C(=O)CN(C)C)nc2[nH]ccc12` [listing 1 of 2 here], the “scaled lipid accumulation score” value under setting [2] is 0.776.
In the case of `CNC(=O)c1c(F)cccc1Nc1nc(Nc2cc3c(cc2OC)CCN3C(=O)CN(C)C)nc2[nH]ccc12` [listing 2 of 2 here], the “scaled lipid accumulation score” value under setting [3] is 0.98 (active).
As to `CNC(=O)c1ccccc1Nc1nc(Nc2ccc(N3CCOCC3)cc2OC)ncc1Cl`, the “scaled lipid accumulation score” value reads like this: (library stock concentration: 80 uM) no more than -0.016; (library stock concentration: 400 uM) no more than -0.016; (library stock concentration: 2 mM) no more than -0.016; under setting [3], no more than 0; under setting [2], ≤ 0 and ≤ -0.016.
Take `O=C(c1ccc2c(c1)OCCO2)N1CCCCC1`: the “scaled lipid accumulation score” value under setting [2] was no more than -0.07.
As to `COC(=O)C1=CC[C@@]23CC[C@@H]([C@@](C)(/C=C/C=C(\C)C(=O)O)OC2=O)[C@@]3(OC(C)=O)CC1` [Pseudolaric Acid B], under setting [1], the “scaled lipid accumulation score” value is no more than 0.

The values above are taken from the supplement of paper PMC9135407.
